Source: PubChem BioAssay
Pf growth 96h: inhibits malaria parasite growth, 96 h; P. falciparum luciferase reporter growth, 96 h; Potency, µM (doses to about 28.7 µM), inactives show at the highest dose activity change, negative = inhibition, actives largely listed as inhibitors; 320,000 compounds, 6.9% hits; AID 504834; also: potency is read from the fitted curve at half-maximal effect; % is scaled to controls: 0 for no effect and ±100 for the full control effect
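Erythrocytes infected with luciferase-expressing P. falciparum were dispensed at 2% hematocrit and 0.05% parasitemia (final), then incubated with compounds 96 hours at 37 C in 5% CO2. Luminescence after detection reagent addition reported growth.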
Giardia FBPA inh: inhibitors of Giardia lamblia fructose-1,6-bisphosphate aldolase. A8B2U2. 290,000 compounds, 0.71% hits. purified Giardia FBPA. Potency, µM (titrated, usually from 59.6 µM), for the others: top-dose activity, negative = inhibition, hits mostly inhibitors. AID 2451; also: potency is read from the fitted curve at half-maximal effect; % is scaled to controls: 0 for no effect and ±100 for the full control effect; nearly all actives have a fitted effect of over 55% in size
Target sequence (A8B2U2 whole entry, looked up): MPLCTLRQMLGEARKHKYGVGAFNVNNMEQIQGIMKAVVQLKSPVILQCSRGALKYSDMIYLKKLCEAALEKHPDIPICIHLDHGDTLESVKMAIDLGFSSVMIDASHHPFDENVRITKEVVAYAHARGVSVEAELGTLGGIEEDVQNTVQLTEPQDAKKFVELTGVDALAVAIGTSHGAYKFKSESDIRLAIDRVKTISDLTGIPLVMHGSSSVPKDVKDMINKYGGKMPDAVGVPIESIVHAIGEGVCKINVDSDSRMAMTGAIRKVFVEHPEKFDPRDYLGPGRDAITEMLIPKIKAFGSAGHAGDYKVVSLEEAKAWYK
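40 nM FBPA preincubated 10 min at RT with compound (up to 57.5 uM final), then substrate plus GAPDH/TPI/NAD/arsenate coupling and diaphorase/resazurin added. Fluorescence read after 20 min at RT, 525/598 nm.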
CHX counter: affects cycloheximide protein synthesis inhibition readout, counter-screen | AID 2314 | max response, % | 300,000 compounds, 12% hits | cell reporter, cycloheximide protein synthesis inhibition counterscreen; in the data active = max response mostly above about 13%, no sharp cut-off; inactive = mostly below about 14%; also: read at 38.3 µM for the half of the compounds with a filed dose; 0% is about no effect
Pf growth 48h: P. falciparum growth inhibition at 48 hours (one generation). 310,000 compounds, 5.9% hits. Potency, µM (highest dose often 28.7 µM), inactives show top-dose activity change, negative = inhibition, hits mostly inhibitors. P. falciparum luciferase growth in erythrocytes, 48 h. AID 504832; also: potency is read from the fitted curve at half-maximal effect; % is scaled to controls: 0 for no effect and ±100 for the full control effect
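Cell-based growth assay: transgenic P. falciparum expressing firefly luciferase, cultured in red cells within RPMI 1640 containing 0.5% w/v Albumax, 24 mM bicarbonate and gentamycin. A drop in luciferase activity indicates inhibition.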
NS1 inh: blocks influenza NS1 protein function; Potency, µM (titrated, usually from 46.1 µM), without a hit: at the top dose activity, positive = more growth; 270,000 compounds, 0.4% hits; calls by dose curve; also: potency is read from the fitted curve at half-maximal effect; actives are rising curves; nearly all actives have a fitted effect of over 50% in size
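Compounds were scored for reversing the slow growth caused by influenza A NS1 in S. cerevisiae, measured by optical density at 600 nm. Assay medium contained 2% galactose at pH 6.0; NS1-free yeast of the same strain were the positive control.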
Shiga toxin inh: Shiga toxin inhibition. Vero cells, Shiga toxin protein synthesis inhibition reporter. inhibition, % at 38.7 µM. 290,000 compounds, 9.2% hits. AID 2315; in the data active = inhibition mostly above about 28%, no sharp cut-off; inactive = mostly below about 43%; also: 0% is about no effect
An asterisk follows results filed as active; ? = inconclusive; nt = no result shown; + = active, no number; [ ] = another dose, or the depositor's remark. Rows were chosen to be rich in hits. Some 21% of all compounds tested hit in one or more screens of this group. Unless noted, calls follow the shape of the dose curve; as a rule, active = well fitted curve in the direction sought with a large enough effect; inconclusive = small, poorly fitted or top-dose-only effect, or another doubt; inactive = no such curve, though single readings can be large; an effect the other way counts as inactive or inconclusive.

SMILES | Pf growth 96h | Giardia FBPA inh | CHX counter | Pf growth 48h | NS1 inh | Shiga toxin inh
O=C(Nc1nc(-c2ccccc2)cs1)Nc1ccc(F)cc1F | -14.5% | -1.4% | 27.7* | 20.7% | nt | 59.3*
CSc1nsc(/C=C/Nc2ccc(O)cc2C)c1C#N | ? | 17.7µM* | 28.3* | ? | nt | 27.7
Cn1c(=O)c(C(=O)NNC(=O)c2ccccc2Br)c(O)c2ccccc21 | 2.08µM* | 8.1% | -2.1 | 6.5% | -104.0% | -14.0
Cc1ccc(-n2ncc3c(NCc4ccccc4)ncnc32)cc1 | 238.6% | -3.7% | 111.1* | 171.0% | 17.4% | 102.7*
CCC(=O)Nc1ccc(-c2ccc(N3CCN(C)CC3)nn2)cc1 | 28.6% | 10.2% | 26.2* | 26.9% | 9.6% | 34.7*
COCCn1c(C)cc(C(=O)CSc2n[nH]c(N)n2)c1C | 21.8% | -13.2% | 13.4* | 5.1% | 3.4% | -0.6
CCN(CC(=O)Nc1ccc(C)c(S(=O)(=O)N2CCOCC2)c1)Cc1ccccc1 | ? | nt | nt | 11.7µM* | nt | nt
Cc1ccc(C)c(NC(=O)CSc2nnc(NC(=O)C3CC3)s2)c1 | -1.4% | 1.7% | 1.4 | -5.5% | 6.5% | -3.2
CCN1CCCC1CNC(=O)c1cc2c(C)nc3ccccc3c2o1 (stereo unspecified) | ? | -9.1% | 3.0 | 9.28µM* | 4.6% | 20.7
Cc1cccc(Nc2nc(-c3c(C)nc4ccccn34)cs2)c1 | ? | -27.6% | 0.4 | ? | -10.9% | -19.4
COC(=O)[C@@H]1O[C@@H](SCCN)[C@@H](O)[C@H](O)[C@H]1O | nt | nt | nt | nt | -2.9% | nt
CSC1=NSC2=NC(=O)/C(=C/c3coc4ccc(O)cc4c3=O)C(=N)N12 | 27.3% | -14.6% | -2.1 | 12.0% | 10.3% | -29.2
CCCCN(C)C(=O)c1cc2cc3ccc(OC)cc3nc2s1 | 26.9% | -6.0% | 25.1* | 114.3% | -57.0% | 56.6*
Cc1cccc(C)c1NC(=O)/C(C#N)=C/c1cccs1 | ? | 5.8% | -1.0 | ? | -23.3% | -2.0
COc1ccc(OC)c2c(N3CC(C)OC(C)C3)cc(C(F)(F)F)nc12 (stereo unspecified) | 0.0% | 0.8% | 20.5* | 111.6% | -3.5% | 78.3*
Cn1c(N)c(-c2nc3cccnc3n2C)sc1=S | 22.0%[5.75 µM] | 1.4% | 6.3 | 39.2% | nt | 24.4
O=C(Nc1ccc(Oc2ccc(C(F)(F)F)cn2)c(Cl)c1)C1CC1 | 11.7µM* | -6.2% | 5.2 | ? | nt | 10.9
Cc1ccc(-c2nnc(Nc3ccc(OCC(N)=O)cc3)c3ccccc23)cc1S(N)(=O)=O | 57.6% | 1.4% | -5.1 | 13.1µM* | -3.3% | 2.7
O=C(O)c1ccc(N=Cc2c(O)ccc3oc4c(c23)CCCC4)cc1 | 21.6% | -7.4% | 16.7* | 0.8% | -51.7% | 31.3
O=C(NCCC1CCCCN1S(=O)(=O)c1ccc(F)cc1)C(=O)NCc1ccccn1 (stereo unspecified) | ? | nt | nt | 0.1% | nt | nt
CCOc1ccccc1NC(=O)NC1Cc2ccccc2C1 | 8.28µM* | 1.7% | -0.3 | ? | 1.9% | 11.6
COc1ccc(-n2cc(CNCCc3ncc(C)[nH]3)c(-c3ccccc3Cl)n2)cc1 | ? | -10.1% | -0.9 | -11.6% | 7.4% | 31.3
CC(C)CN(C(=O)CCCc1nc2ccccc2c(=O)[nH]1)c1c(N)n(Cc2ccccc2)c(=O)[nH]c1=O | -7.6% | nt | nt | 24.3% | nt | nt
COc1ccc(NC(=O)CSc2nnc(Cc3ccccc3)c(=O)n2N)cc1OC | 9.7% | nt | nt | 6.1% | nt | nt
COc1cccc(NC(=O)c2ccc(CN3CCc4ccccc4C3)cc2)c1 | ? | -4.3% | 12.0 | ? | -24.8% | 42.8
SMILES | Pf growth 96h | Giardia FBPA inh | CHX counter | Pf growth 48h | NS1 inh | Shiga toxin inh
CC1CCC(C(C)C)C(OCC(O)CN2CCN(Cc3ccccc3)CC2)C1 (stereo unspecified) | ? | -9.2% | -3.4 | 11.7µM* | -53.1% | -9.2
O=C(Cc1ccccc1F)Nc1cccc2cccnc12 | 27.0% | -0.9% | 24.2* | 43.3% | -7.5% | 29.2*
COc1ccc(Nc2nc(Cl)nc(N3CCN(c4ccc(OC)cc4)CC3)n2)cc1 | 11.7µM* | -3.4% | 1.4 | ? | 1.5% | 8.3
CC(C)(C)c1ccc(C2SCC(=O)N2c2cccc(C(=O)O)c2)cc1 (stereo unspecified) | ? | 19.5% | 10.7 | 9.8% | 3.3% | 7.9
c1ccc(CNc2c3ccccc3nc3ccccc23)cc1 | ? | 4.7% | -6.9 | 2.94µM* | -3.2% | -6.5
O=C(c1ccccc1)c1ccc(N2CCNCC2)cc1 | nt | 2.2% | 34.0* | 34.9% | -6.6% | +
COc1cccc(NC(=O)Nc2cnccn2)c1 | 44.9% | -4.9% | 20.0* | 88.3% | -6.0% | 62.3
O=C(NC1CCCCC1)c1cccc(N2C(=O)CCC2=O)c1 | 81.6% | nt | nt | 27.4% | nt | nt
Cc1cc(N)n(Cc2cccs2)n1 | 16.6% | -4.4% | -1.8 | 0.0% | 6.5% | 3.9
